aSyn 5UTR act – Activators via SNCA 5'UTR binding, MLPCN. alpha-synuclein 5'UTR reporter, activators screen. activity score, % (tested at 7.5 µM), hits read low. 7.1% of 300,000 active; in the data active = activity score below about -60%
A number is an active result. A selection follows.

Results for CSc1ccc(-c2cc(=O)c3ccccc3o2)cc1 ?
aSyn 5UTR act: -328

How did Cc1cc(N2CCOCC2)n2ncc(-c3ccccc3Cl)c2n1 do in these assays?
aSyn 5UTR act: -160

Results for COc1ccc(C(=O)NC(=S)NC(C)(C)C)cc1Br ?
aSyn 5UTR act: -157.7

How did CN(C)c1ccc(NC(=O)C2C3C=CC(C3)C2C(=O)O)cc1 (stereo not drawn) do in these assays?
aSyn 5UTR act: -73.5

Results for COc1ccc(-c2nsc3c(N4CCCCC4C)ncnc23)cc1 (stereo not drawn) ?
aSyn 5UTR act: inactive

Results for NNc1nc2c(F)cccc2s1 ?
aSyn 5UTR act: -281

What do the screens show for `O=C(O)c1ccc(N=NN2CCCCCC2)cc1`?
aSyn 5UTR act: -167.5

How did Cc1ccc(-c2nc3cccnc3s2)cc1NC(=O)c1ccco1 do in these assays?
aSyn 5UTR act: -198

Results for COc1ccc(/C=C2\C(=O)NCC(=O)N2Cc2ccccc2)cc1 ?
aSyn 5UTR act: -62

How did O=[N+]([O-])c1cc(-c2n[nH]c(-c3ccccc3)n2)cc([N+](=O)[O-])c1 do in these assays?
aSyn 5UTR act: -75.8

How did Cc1cc(C(=O)CSc2nnc3ccccn23)c(C)n1-c1ccccc1 do in these assays?
aSyn 5UTR act: inactive

What do the screens show for `COc1ccc(S(=O)(=O)n2ccc(-c3ccc4c(c3)CCC(C)(C)O4)n2)cc1`?
aSyn 5UTR act: -103.4

Results for Cc1ccc(Nc2nnc(SCC(=O)Nc3cccc(S(=O)(=O)N4CCCCC4)c3)s2)cc1 ?
aSyn 5UTR act: -119

Results for c1ccc(-n2ncc3c(NCc4ccccn4)ncnc32)cc1 ?
aSyn 5UTR act: -69.2

How did Cc1ccc(N2C(=O)[C@@H]3Cc4ccccc4CN3C2=O)cc1 do in these assays?
aSyn 5UTR act: -71

Results for O=C(NCCc1c[nH]c2ccccc12)c1cnccn1 ?
aSyn 5UTR act: -80

Results for Cc1cc(C)c2nc(NCc3ccccc3O)sc2c1 ?
aSyn 5UTR act: -118

Results for CCCCN1C(=O)C(=O)N(CC(=O)N2N=C3/C(=C/c4ccco4)CCCC3C2c2ccco2)C1=O (stereo not drawn) ?
aSyn 5UTR act: -86.3

Results for CCSc1nc2ccccc2n1C(=O)/C=C/c1ccc(OC)c(OC)c1 ?
aSyn 5UTR act: -168

Results for FC(F)(F)c1cc(-c2ccco2)nc(N2CCN(c3ccccc3)CC2)n1 ?
aSyn 5UTR act: -65

What do the screens show for `Cc1nn(C)c(C)c1C(C)NC(=O)c1cc(COc2ccc(F)c(F)c2)on1` (stereo not drawn)?
aSyn 5UTR act: -68

What do the screens show for `N/C(=N\OC(=O)N1CCOCC1)c1ccccc1`?
aSyn 5UTR act: -64

Results for COC(=O)c1ccc(-c2ccc(/C=N/N3C(=O)C4C5C=CC(C6CC56)C4C3=O)o2)cc1 (stereo not drawn) ?
aSyn 5UTR act: -99.6

How did COc1ccc(C(=S)Nc2ccc(C)cc2)cc1 do in these assays?
aSyn 5UTR act: -153

Results for COc1cc(OC)cc(C(=O)Nc2ccc3nc4n(c(=O)c3c2)CCCCC4)c1 ?
aSyn 5UTR act: -115

What do the screens show for `O=C(c1cccs1)c1no[n+]([O-])c1C(=O)c1cccs1`?
aSyn 5UTR act: inactive

What do the screens show for `Cc1nn(Cc2ccc(Cl)c(Cl)c2)c(C)c1NC(=O)c1cc(-c2ccc3c(c2)OCO3)on1`?
aSyn 5UTR act: inactive

Results for CCOC(=O)Cc1csc(NC(=O)/C=C/c2ccccc2Cl)n1 ?
aSyn 5UTR act: -135.8

What do the screens show for `CNC(=S)N/N=C/c1ccc(N(C)C)cc1`?
aSyn 5UTR act: -89

How did CCc1ccc2nc(N(CCN(C)C)C(=O)c3ccc4ncsc4c3)sc2c1 do in these assays?
aSyn 5UTR act: -114

What do the screens show for `O=C(NC1=NCCS1)c1sc2ccccc2c1Cl`?
aSyn 5UTR act: -166.2

Results for CCN1CCN(c2cc3c(nn2)Oc2ccccc2N3C)CC1 ?
aSyn 5UTR act: -128.5

How did CCOc1ccc(N=C(/C(C(=O)C(=O)N2CCOCC2)=C(\O)c2ccccc2)c2ccccc2)cc1 do in these assays?
aSyn 5UTR act: -151.2

What do the screens show for `CCOC(=O)c1cnn(-c2ccc(C(C)C)cc2)c1NC(=O)C1CCC1`?
aSyn 5UTR act: -81

What do the screens show for `O=C(c1ccc2oc(CCc3ccccc3)nc2c1)N1CC[C@H](O)C1`?
aSyn 5UTR act: -134

What do the screens show for `O=C(N/N=C/c1ccncc1)c1nc2ccccc2c(=O)[nH]1`?
aSyn 5UTR act: -66

How did COc1ccc(-c2n(CC(=O)OC3CC(C)CCC3C(C)C)c3ccccc3[n+]2C)cc1 (stereo not drawn) do in these assays?
aSyn 5UTR act: inactive

What do the screens show for `CC(C)c1ccc(NC(=O)COc2ccccc2)cc1`?
aSyn 5UTR act: -124

What do the screens show for `O=C(N/N=C/C=C/c1ccco1)c1ccccc1Cl`?
aSyn 5UTR act: -107

Results for C(=N\NCc1ccccc1)/c1ccc2nccnc2c1 ?
aSyn 5UTR act: -106

What do the screens show for `C=CCc1ccc(OCCn2cccc2C=O)c(OC)c1`?
aSyn 5UTR act: -139.7

Results for O=C(CSCc1ccccn1)Nc1ccccc1 ?
aSyn 5UTR act: -69.8

What do the screens show for `O=C(Cn1nc(C(=O)O)c2ccccc2c1=O)Nc1nc(-c2ccccc2)cs1`?
aSyn 5UTR act: -71

What do the screens show for `Nc1nn(-c2ccccc2)c(N)c1N=Nc1ccccc1`?
aSyn 5UTR act: -106

How did Clc1cccc(Cl)c1CSc1cc2c(nn1)-c1ccccc1CC2 do in these assays?
aSyn 5UTR act: -83

Results for O=C(CCCC(=O)c1ccc(O)cc1)c1ccc(O)cc1 ?
aSyn 5UTR act: -71

Results for Cc1ccc(/C=C/C2=NN(C)C(=O)CC2)cc1 ?
aSyn 5UTR act: -104

How did C=CCNc1nc(-c2ccc(OC)cc2OC)cs1 do in these assays?
aSyn 5UTR act: -320.6

What do the screens show for `Cc1ccc(C)c(OCCn2nnc3ccccc32)c1`?
aSyn 5UTR act: -70

How did c1ccc2[nH]c(CSc3nc4ccccc4o3)nc2c1 do in these assays?
aSyn 5UTR act: -78

Results for COc1cc(/C=N/NC(=O)c2ccccn2)ccc1OC(=O)c1ccc(Br)cc1 ?
aSyn 5UTR act: -84

What do the screens show for `Cc1cc(NC(=S)Nc2ccc(C)c(Cl)c2)n[nH]1`?
aSyn 5UTR act: -110

What do the screens show for `Clc1ccccc1/C=N/Nc1cc(N2CCOCC2)ncn1`?
aSyn 5UTR act: -151.3

Results for COc1ccc(/C(C)=N/NC(=O)c2ccccc2OCc2ccccc2)c(OC)c1 ?
aSyn 5UTR act: -118

What do the screens show for `CN(C)Cc1ccccc1Sc1ccc2c(c1)CCCC2`?
aSyn 5UTR act: inactive

How did CC(=O)c1ccc(NC(=O)c2noc3c2CCC3)cc1 do in these assays?
aSyn 5UTR act: inactive

How did O=C(NC1CCCC1)c1n[nH]c2ccccc12 do in these assays?
aSyn 5UTR act: -86

Results for NC1=NC(=O)/C(=C\c2cc([N+](=O)[O-])ccc2Cl)S1 ?
aSyn 5UTR act: -95

Results for CCc1ccc2c(c1)C1(C(=O)N2)N2CCCC2C(C(=O)c2ccc3ccccc3c2)C12C(=O)Nc1ccccc12 (stereo not drawn) ?
aSyn 5UTR act: -127.1

How did NCCOc1ccc(C23CC4CC(CC(C4)C2)C3)cc1 do in these assays?
aSyn 5UTR act: inactive

How did Cc1cccc2sc(N(CCCN(C)C)C(=O)c3ccc4ncsc4c3)nc12 do in these assays?
aSyn 5UTR act: -92

What do the screens show for `Cc1cc(N2CCN(Cc3cn(C)nc3-c3cccc(Cl)c3)CC2)cc(C)n1`?
aSyn 5UTR act: inactive

How did O=C(Nc1ccc(Br)c(Cl)c1)c1ccco1 do in these assays?
aSyn 5UTR act: -162.5

How did COc1ccc2nc(NC(=O)CSc3ccccc3)sc2c1 do in these assays?
aSyn 5UTR act: -128

What do the screens show for `COc1ccc(NC(=S)NC(=O)C2CCCCC2)cc1`?
aSyn 5UTR act: -86

How did CN(C)/C=C(\C#N)C(=O)Nc1ccc(F)cc1 do in these assays?
aSyn 5UTR act: -96

High-throughput results deposited in PubChem by Broad Institute.
